# Laboratory results reported in PubChem BioAssay (NCI).
# This is part of a sample that, as a whole, favours compounds with a hit. Of some 79,000 tested, about 15% had one in any assay. A number with no mark means an inactive call. Active and inactive are the calls of the source. Rule as the data show it: active = growth inhibition above about 70%; inactive = the rest.
# Assays:
# [1] = NCI Yeast Anticancer Drug Screen. Data for the rad52 strain (AID 147);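 also: 0% = growth of vehicle-treated control cultures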; conditions: S. cerevisiae rad52 mutant growth inhibition, stronger effect = higher value
# Summary of the method: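 Yeast strain carrying a DNA damage repair alteration was exposed to test compounds. Growth inhibition was measured relative to vehicle-treated controls.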
# [2] = NCI Yeast Anticancer Drug Screen. Data for the wt1 strain (AID 149);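 also: 0% = growth of vehicle-treated wt1 cultures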; conditions: S. cerevisiae wt1 strain (SPY 50644) growth inhibition, stronger effect = higher value
# Summary of the method: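 Yeast wt1 strain exposed to compounds; growth inhibition measured relative to vehicle-treated controls.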
# [3] = NCI Yeast Anticancer Drug Screen. Data for the rad50EPP+ strain (AID 151);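 also: 0% = growth of vehicle-treated control cultures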; conditions: S. cerevisiae rad50 mutant strain, stronger effect = higher value
# Summary of the method: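 Yeast strain carrying rad50 alteration (rad50EPP+) exposed to compounds; growth inhibition measured relative to vehicle-treated controls.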
# [4] = NCI Yeast Anticancer Drug Screen. Data for the mgt1 strain (AID 153); conditions: S. cerevisiae mgt1 mutant growth inhibition, stronger effect = higher value
# Summary of the method: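 Yeast mgt1 strain (DNA repair/cell-cycle alteration panel) exposed to compounds; growth inhibition measured relative to vehicle-treated controls.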
# [5] = NCI Yeast Anticancer Drug Screen. Data for the rad50 strain (AID 155);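 also: 0% = growth of vehicle-only cultures of the same strain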; conditions: S. cerevisiae rad50 strain growth inhibition, stronger effect = higher value
# Summary of the method: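 Yeast carrying a defined DNA repair defect were exposed to test compounds, and growth was compared with vehicle-treated controls to give percent inhibition.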
# [6] = NCI Yeast Anticancer Drug Screen. Data for the mec2-1 strain (AID 157); conditions: S. cerevisiae mec2-1 strain, stronger effect = higher value
# Summary of the method: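 mec2-1 yeast strain, carrying an alteration in DNA damage repair or cell cycle control, was exposed to compounds; growth inhibition was measured relative to vehicle-treated controls.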
# [7] = NCI Yeast Anticancer Drug Screen. Data for the rad14 strain (AID 159);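 also: 0% = growth of vehicle-treated control cultures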; conditions: S. cerevisiae rad14 strain growth inhibition, stronger effect = higher value
# Summary of the method: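 Yeast cells carrying a defined DNA-repair defect were exposed to compounds, and growth inhibition was calculated relative to vehicle-treated control cultures.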
# [8] = NCI Yeast Anticancer Drug Screen. Data for the sgs1 mgt1 strain (AID 161);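 also: 0% = growth of cultures given vehicle only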; conditions: S. cerevisiae sgs1 mgt1 strain, stronger effect = higher value
# Summary of the method: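 Compounds are added to genetically altered yeast, and growth is compared with cultures given vehicle alone to give percent inhibition.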
# [9] = NCI Yeast Anticancer Drug Screen. Data for the CLN2oe strain (AID 163);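 also: 0% = growth of vehicle-only control cultures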; conditions: S. cerevisiae CLN2oe strain, stronger effect = higher value
# Summary of the method: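 Yeast cells carrying a defined cell-cycle control alteration were exposed to test compounds. Growth inhibition was scored against vehicle-treated control cultures.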
# [10] = NCI Yeast Anticancer Drug Screen. Data for the cln2 rad14 strain (AID 165);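 also: 0% = growth equal to vehicle treated cultures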; conditions: S. cerevisiae cln2 rad14 strain, stronger effect = higher value
# Summary of the method: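 Yeast carrying cln2 and rad14 alterations (cell cycle control and DNA damage repair) were exposed to compounds. Growth inhibition was measured against vehicle-treated controls.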
# [11] = NCI Yeast Anticancer Drug Screen. Data for the bub3 strain (AID 167); conditions: S. cerevisiae bub3 mutant strain, stronger effect = higher value
# Summary of the method: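 Compounds were applied to a genetically altered yeast strain carrying a cell-cycle control defect. Growth inhibition was scored against vehicle-treated controls.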
# [12] = NCI Yeast Anticancer Drug Screen. Data for the wt2 strain (AID 169);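 also: 0% = growth of vehicle-treated yeast cultures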; conditions: S. cerevisiae wt2 strain growth inhibition, stronger effect = higher value
# Summary of the method: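 Yeast cells were exposed to test compounds, and growth inhibition was measured relative to vehicle-treated controls.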
# [13] = NCI Yeast Anticancer Drug Screen. Data for the mlh1 strain (AID 171);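 also: 0% = growth of vehicle-treated control cultures of the same strain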; conditions: S. cerevisiae mlh1 strain growth inhibition, stronger effect = higher value
# Summary of the method: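 Yeast carrying a defined genetic alteration in DNA damage repair or cell cycle control were exposed to test compounds. Growth inhibition was measured relative to vehicle-treated controls.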
# [14] = NCI Yeast Anticancer Drug Screen. Data for the sgs1 strain (AID 173);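 also: 0% = growth of vehicle-only control cultures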; conditions: S. cerevisiae sgs1 mutant, stronger effect = higher value
# Summary of the method: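 Yeast mutant strains carrying defined defects in DNA damage repair or cell cycle control were exposed to test compounds. Growth inhibition was scored against vehicle-treated controls.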
# [15] = NCI Yeast Anticancer Drug Screen. Data for the mlh1 rad18 strain (AID 175); conditions: S. cerevisiae mlh1 rad18 strain growth inhibition, stronger effect = higher value
# Summary of the method: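 Growth inhibition of the yeast strain was measured after compound exposure and expressed relative to vehicle-treated controls. The strain carries defined defects in DNA damage repair.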
# [16] = NCI Yeast Anticancer Drug Screen. Data for the rad18 strain (AID 177); conditions: S. cerevisiae rad18 mutant growth inhibition, stronger effect = higher value
# Summary of the method: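 Yeast carrying a defined DNA damage repair alteration were exposed to compounds. Growth inhibition was expressed relative to vehicle-treated controls.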
# [17] = at 5.0 µM (retest, dose inferred, filed as 0.5)
# [18] = at 50.0 µM (retest, dose inferred, filed as 5.0)
smiles,measurement,setting,value
CCC(=O)OCCn1c2nc(=O)[nH]c(=O)c-2nc2cc(C)c(C)cc21,growth inhibition,[1]; at 1.2 µM,-10%
same,growth inhibition,[1]; at 3.7 µM,-12%
same,growth inhibition,[1]; at 11.0 µM,-5%
same,growth inhibition,[1]; at 33.0 µM,0%
same,growth inhibition,[1]; at 100.0 µM,0%
same,growth inhibition,[2]; at 1.2 µM,8%
same,growth inhibition,[2]; at 3.7 µM,-4%
same,growth inhibition,[2]; at 11.0 µM,4%
same,growth inhibition,[2]; at 33.0 µM,7%
same,growth inhibition,[2]; at 100.0 µM,11%
same,growth inhibition,[3]; at 1.2 µM,-1%
same,growth inhibition,[3]; at 3.7 µM,-13%
same,growth inhibition,[3]; at 11.0 µM,24%
same,growth inhibition,[3]; at 33.0 µM,73% (active)
same,growth inhibition,[3]; at 100.0 µM,88% (active)
same,growth inhibition,[4]; at 1.2 µM,-1%
same,growth inhibition,[4]; at 3.7 µM,-8%
same,growth inhibition,[4]; at 11.0 µM,3%
same,growth inhibition,[4]; at 33.0 µM,75% (active)
same,growth inhibition,[4]; at 100.0 µM,88% (active)
same,growth inhibition,[5]; at 1.2 µM,-57%
same,growth inhibition,[5]; at 3.7 µM,-17%
same,growth inhibition,[5]; [17],3%
same,growth inhibition,[5]; at 11.0 µM,-9%
same,growth inhibition,[5]; at 33.0 µM,15%
same,growth inhibition,[5]; [18],10%
same,growth inhibition,[5]; at 50.0 µM,33.3%
same,growth inhibition,[5]; at 100.0 µM,44%
same,growth inhibition,[6]; at 1.2 µM,-2%
same,growth inhibition,[6]; at 3.7 µM,-3%
same,growth inhibition,[6]; [17],3%
same,growth inhibition,[6]; at 11.0 µM,-2%
same,growth inhibition,[6]; at 33.0 µM,-4%
same,growth inhibition,[6]; [18],14%
same,growth inhibition,[6]; at 50.0 µM,42.9%
same,growth inhibition,[6]; at 100.0 µM,-1%
same,growth inhibition,[7]; at 1.2 µM,3%
same,growth inhibition,[7]; at 3.7 µM,0%
same,growth inhibition,[7]; at 11.0 µM,23%
same,growth inhibition,[7]; at 33.0 µM,14%
same,growth inhibition,[7]; at 100.0 µM,-3%
same,growth inhibition,[8]; [17],2%
same,growth inhibition,[8]; [18],91% (active)
same,growth inhibition,[8]; at 50.0 µM,57.5%
same,growth inhibition,[9]; at 1.2 µM,-7%
same,growth inhibition,[9]; at 3.7 µM,-5%
same,growth inhibition,[9]; at 11.0 µM,-3%
same,growth inhibition,[9]; at 33.0 µM,-5%
same,growth inhibition,[9]; at 100.0 µM,-2%
same,growth inhibition,[10]; [17],-1%
same,growth inhibition,[10]; [18],3%
same,growth inhibition,[10]; at 50.0 µM,19.9%
same,growth inhibition,[11]; at 1.2 µM,-7%
same,growth inhibition,[11]; at 3.7 µM,-4%
same,growth inhibition,[11]; [17],-2%
same,growth inhibition,[11]; at 11.0 µM,-5%
same,growth inhibition,[11]; at 33.0 µM,5%
same,growth inhibition,[11]; [18],10%
same,growth inhibition,[11]; at 50.0 µM,3.15%
same,growth inhibition,[11]; at 100.0 µM,35%
same,growth inhibition,[12]; at 1.2 µM,-8%
same,growth inhibition,[12]; at 3.7 µM,-1%
same,growth inhibition,[12]; at 11.0 µM,20%
same,growth inhibition,[12]; at 33.0 µM,85% (active)
same,growth inhibition,[12]; at 100.0 µM,93% (active)
same,growth inhibition,[13]; at 1.2 µM,-11%
same,growth inhibition,[13]; at 3.7 µM,-6%
same,growth inhibition,[13]; at 11.0 µM,-5%
same,growth inhibition,[13]; at 33.0 µM,65%
same,growth inhibition,[13]; at 100.0 µM,86% (active)
same,growth inhibition,[14]; at 1.2 µM,-15%
same,growth inhibition,[14]; at 3.7 µM,-7%
same,growth inhibition,[14]; at 11.0 µM,21%
same,growth inhibition,[14]; at 33.0 µM,83% (active)
same,growth inhibition,[14]; at 100.0 µM,94% (active)
same,growth inhibition,[15]; [17],5%
same,growth inhibition,[15]; [18],29%
same,growth inhibition,[15]; at 50.0 µM,21.1%
same,growth inhibition,[16]; at 1.2 µM,-3%
same,growth inhibition,[16]; at 3.7 µM,-1%
same,growth inhibition,[16]; at 11.0 µM,-1%
same,growth inhibition,[16]; at 33.0 µM,7%
same,growth inhibition,[16]; at 100.0 µM,11%
